CtBP-E1A blk – CtBP/E1A binding inhibition | actives 0.49% (n = 340,000) | AlphaScreen GST-E1A/His-CtBP binding, 1536-well; active compounds read low | activity change, % (test concentration not listed); in the data active means activity change below about -65%; inconclusive means mostly about -30% to -63%
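Protein mix (5X: 125 nM each GST-E1A, His-CtBP) was incubated with pinned compound 2 h at 37 deg C in dark, in 50 mM Tris pH 8.0 buffer with 300 mM NaCl. Glutathione donor and nickel acceptor beads followed; AlphaScreen signal read after 1 h.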
Six1-Eya2 inh – inhibitors of human Six1/Eya2 interaction. AlphaScreen GST-Six1/His-Eya2 binding, biochemical; active compounds read low. activity change, % (concentration not given with the values). actives 0.56% (n = 360,000). AID 651725; in the data active means activity change below about -65%; inconclusive means mostly about -30% to -63%
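AlphaScreen luminescence read after one hour at 37 °C in darkness. Pin-transferred compounds met GST-Six1 and His-Eya2 protein (5X stock 250 nM/500 nM) plus glutathione donor and Ni-chelate acceptor beads (5X, 50 ug/mL).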
BAZ2B block – inhibitors of human BAZ2B bromodomain; Q9UIF8; AlphaScreen BAZ2B-H3K14Ac peptide displacement; Potency, µM (series often up to 114 µM), hits mostly inhibitors; actives 4.4% (n = 360,000); AID 504333; further: nearly all actives have a fitted effect of over 60% in size
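Multi-concentration screen (max 110 uM) measuring displacement of acetylated histone H3 peptide from BAZ2B by AlphaScreen, using 50 nM protein, 50 nM peptide and 10 ug/mL streptavidin donor plus Ni-chelate acceptor beads.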
HP1b chromo inh – HP1-beta chromodomain-methylated histone interaction inhibition; AlphaScreen HP1-beta / biotin-H3K9me3 peptide binding; Potency, µM (series often up to 114 µM), actives largely listed as inhibitors; actives 0.56% (n = 390,000); further: nearly all actives have a fitted effect of over 70% in size
Target sequence (P83916 whole entry, looked up): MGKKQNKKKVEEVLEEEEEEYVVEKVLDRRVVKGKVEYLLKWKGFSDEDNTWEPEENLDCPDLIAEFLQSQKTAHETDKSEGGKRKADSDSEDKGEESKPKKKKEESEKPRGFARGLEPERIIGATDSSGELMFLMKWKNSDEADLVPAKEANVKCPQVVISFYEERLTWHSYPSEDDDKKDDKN
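HP1-beta protein (50 nM final) preincubated 30 min at room temperature with biotinylated H3(1-18)K9me3 peptide (50 nM) in PBS pH 7.4, 0.01% Tween-20, then compound added for 30 min. AlphaScreen streptavidin donor/nickel chelate acceptor beads (10 ug/mL final), 30 min dark, luminescence read.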
JMJD2A Tudor inh – inhibitors of human JMJD2A Tudor domain | O75164 | AlphaScreen JMJD2A-Tudor / H3K4me3 peptide binding | Potency, µM (series often up to 114 µM), usual class: inhibitors | actives 4.4% (n = 390,000) | AID 504339; further: nearly all actives have a fitted effect of over 50% in size
G9a inh – inhibitors of human histone lysine methyltransferase G9a; Q96KQ7; G9a H3K9 monomethylation, AlphaScreen, 2 h; Potency, µM (titrated, usually from 102 µM), actives largely listed as inhibitors; actives 8.8% (n = 350,000); AID 504332; further: nearly all actives have a fitted effect of over 75% in size
Target sequence (Q96KQ7 913-1193 limits assumed): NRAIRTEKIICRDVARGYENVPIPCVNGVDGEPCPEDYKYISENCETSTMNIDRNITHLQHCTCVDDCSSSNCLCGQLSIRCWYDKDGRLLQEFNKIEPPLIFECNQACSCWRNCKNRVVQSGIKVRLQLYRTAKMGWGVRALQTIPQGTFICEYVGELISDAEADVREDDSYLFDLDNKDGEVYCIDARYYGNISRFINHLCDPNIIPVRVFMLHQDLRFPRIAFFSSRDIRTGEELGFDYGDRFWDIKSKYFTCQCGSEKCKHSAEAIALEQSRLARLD
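Using a bead-based AlphaScreen, monomethylated H3K9 product from 2 h room-temperature reactions (G9a 20 nM, peptide 500 nM, SAM 20 uM) was detected with 0.5 ug/mL rabbit anti-H3K9me1 antibody.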
Numbers stand for hits; – = inactive; ? = inconclusive; · = no result shown; ! = not confirmed by another sample; [ ] = dose if it differs, or a comment. Most compounds without a hit are left out; they make up all but 10% or so of the library. Unless noted, the call rests on the fitted dose curve; in most records, active means well fitted inhibition curve with a large enough effect; inconclusive means small, poorly fitted or top-dose-only effect; inactive means no such curve, though single readings can be large or run the other way.

SMILES	CtBP-E1A blk	Six1-Eya2 inh	BAZ2B block	HP1b chromo inh	JMJD2A Tudor inh	G9a inh
CCCCCCCCCCCCCCCC(=O)N[C@H](CN1CCOCC1)[C@H](O)c1ccccc1	·	·	·	·	·	–
N/C(=N\OC(=O)c1ccccc1)C(Cc1ccccc1)C(=O)NOC(=O)c1ccccc1 (stereo not given)	–	–	·	–	–	·
Oc1ccc(C(c2nnnn2C2CCCC2)N2CCc3ccccc3C2)cc1 (stereo not given)	–	–	56.2µM	–	–[11.4 µM]	4.47µM
O=c1[nH]ccc2c(O)cccc12	–	–	·	–	–	25µM!
[O-][n+]1c(/C=C/c2ccccc2)ccc2ccccc21	–	–	?	–	–	–
CCC(NC(=O)CCc1c(C)c2cc3c(C)c(C)oc3cc2oc1=O)C(=O)N[C@@H](Cc1ccccc1)C(=O)O (stereo not given in full)	?	?	50µM	–	?	?
Cc1ccc(C(=O)Nc2nnc(S(=O)(=O)N(C)Cc3ccc(Cl)cc3)s2)cc1	·	·	–	–	–	–
COc1ccc(C(=O)N2CCC(c3ccccc3)CC2)c(OC)c1OC	–	–	–	–	–	–
CCOC(=O)N1CCN([N+]([O-])=NOc2cc(O/N=[N+](\[O-])N(C)C)c([N+](=O)[O-])cc2[N+](=O)[O-])CC1	·	·	·	–	–	·
Clc1cccc(C2Nc3cccc4cccc(c34)N2)c1	–	–	?	?	?	·
O=S(=O)(NCCSCc1ccc(Cl)cc1Cl)c1ccc2c(c1)OCCO2	–	–	–	–	79.4µM	–
CS(=O)(=O)c1cc([N+](=O)[O-])c(Sc2nc3ccccc3[nH]2)c([N+](=O)[O-])c1	–	–	–	?	?	?
COc1cccc(N2CCN(C(=O)c3ccc4ccccc4c3)CC2)c1	?	–	–	–	?	50µM
COc1cc(C(=S)N2CCCC2)ccc1OS(=O)(=O)c1ccc(NC(C)=O)cc1	–	–	–	–	–	?
Cc1ccc(-n2c(C)cc(C(=O)CN3CCOCC3)c2C)cc1C	·	–	–	–	–	–
CCOc1c(Cl)cc(CNCc2ccncc2)cc1OC	–	–	–	–	–	56µM
CCCn1c(C(C)Nc2nc(-c3ccc(C)cc3)cs2)nc2ccccc21 (stereo not given)	–	–	?	–	?	89µM
COc1ccc(-c2cn(/N=C/c3ccc(Cl)cc3Cl)c(N)n2)cc1	–	–	–	–	–	35µM
O=[N+]([O-])c1ccc(S(=O)(=O)N/N=C/c2ccsc2)cc1	–	–	?	–	–	45µM
Cn1c(Cc2ccccc2)n[nH]c1=S	–	–	–	–	28µM	10µM
COCCc1ccc(OC2(C)CCN(Cc3ccc(OC)c4ccccc34)C2)cc1 (stereo not given)	–	–	·	·	·	·
O=C(NCCNC(=O)c1ccc(Cl)cc1Cl)c1cnccn1	–	–	–	–	–	–
CCCCOC(=O)CSC1=C(C#N)C(c2ccccc2OCC)C(C#N)C(=O)N1 (stereo not given)	–	–	50.1µM	–	–	–[0.501 µM]
O=C(NCCCN1CCOCC1)c1ccc2c(c1)N(Cc1ccc(Cl)cc1)C(=O)c1ccccc1S2=O (stereo not given)	·	–	–	–	–	–
CCCCc1nc2sc3c(SCCN(C)C)ncnc3c2c2c1CCC2	–	–	–	–	50µM	?
SMILES	CtBP-E1A blk	Six1-Eya2 inh	BAZ2B block	HP1b chromo inh	JMJD2A Tudor inh	G9a inh
Cc1onc(-c2ccccc2Cl)c1C(=O)N1CCN(S(=O)(=O)c2ccc(F)c(F)c2)CC1	–	–	–	–	–	–
CC(=O)c1cccc(OCC(=O)N(C)CC(=O)NCc2ccco2)c1	–	?	·	?	22µM	·
O=C(c1ccco1)N1CCN(C2CC(=O)N(c3ccc(F)c(Cl)c3)C2=O)CC1 (stereo not given)	–	–	–	–	–	28µM
COc1ccc(N2CCN(Cc3cccn3-c3nnc(N4CCN(C5CCCCC5)CC4)s3)CC2)cc1	·	·	?	?	50µM	?
CC1CN(c2ncnc3c2oc2ccccc23)CC(C)O1 (stereo not given)	–	–	?	–	–	50.1µM
O=C(O)CCCNc1cc(N2CCC3(CC2)OCCO3)c2noc3c2c1C(=O)c1ccccc1-3	·	·	14µM	·	·	?
c1ccc(-c2noc(-c3cccnc3NCc3ccco3)n2)cc1	·	·	–	–	–	17.8µM
CN(C)/N=N/c1nc[nH]c1C(N)=O	·	·	·	·	·	–[2.33 µM]
O=c1[nH]c(-c2ccccc2Cl)nc2c1sc(=S)n2-c1ccccc1	–	–	–	–	–	–
Cc1cc(C2=NNC(=NC3CC3)SC2)c(C)n1-c1ccccc1	·	–	?	–	?	28.2µM
COCCN1C(=O)C(O)=C(C(C)=O)C1c1ccc(OC)c(OC)c1 (stereo not given)	–	–	?	–	16µM	45µM
CN1CCN(C(=O)CCC(=O)O)CC1	–	–	–	–	–[11.4 µM]	·
Cc1n[nH]c(=S)n1-c1cccc(Cl)c1	–	–	–	–	7.94µM	3.98µM
CCCC[C@H]1CCCO[C@@](C(=O)NCc2cc(C)n(C)n2)(C(F)(F)F)C1	·	·	·	–	–	·
CC(C)CC(c1nnnn1C1CCCC1)N1CCN(C(=O)c2ccco2)CC1 (stereo not given)	–	–	79.4µM	–	50.1µM	–
COc1ccc(C)cc1N(C(=O)c1ccccc1)c1nc2ccccc2s1	–	–	–	–	–	–
O=C(NCc1ccco1)/C(=C\c1ccco1)NC(=O)c1ccccc1Cl	–	–	–	–	–	?
Cc1cc(C(F)(F)F)nn1-c1nc(-c2ccccc2)cc(C(F)(F)F)n1	·	·	–	–	–	–
CCCSc1nc2cc(C)c(C)cc2n1CC(C)O (stereo not given)	–	–	?	–	–	11µM
CCN(Cc1ccncc1)C(=O)c1ccccc1NS(=O)(=O)c1ccc(Br)cc1	·	–	–	–	–	–
Cc1cccc(C)c1NC(=O)CCCSc1nnc(N)s1	–	–	–	–	–	50.1µM
Cc1ccc(S(=O)(=O)c2c(N)n(Cc3ccco3)c3nc4ccccc4nc23)cc1C	–	–	–	–	–	?
COc1cc(/C=C2\SC(=S)N(Nc3ccccc3)C2=O)cc(OC)c1OC	–	–	22µM	?	?	?
CSc1nsc(SCC(=O)Nc2ccc(NC(C)=O)cc2)n1	–	–	–	–	–	–
Cc1noc(C)c1CCC(=O)NC1CCCN(Cc2ccc(CC(C)C)cc2)C1 (stereo not given)	–	–	–	–	–	–
CCN(CC)CCN(C(=O)CCOc1ccccc1)c1nc2c(F)cc(F)cc2s1	–	–	·	–	–	?
COc1ccc2[nH]cc(CCNc3nc(-c4ccccc4OC)nc4ccccc34)c2c1	·	·	·	·	·	–[0.501 µM]
